Assay results taken from PubChem BioAssay.
Activity calls are given as the source filed them.

Assays:
Albumin (Bos taurus) = Albumin (Bos taurus) (UniProt P02769); test: bovine serum albumin binders on microarray, profiling panel, artefact control for SMM control protein annotation, biochemical, small-molecule microarray, Alexa647 label, 635/667 nm fluorescence (AID 1118); settings: BSA-A647 binding, fluorescence 635 nm, higher = more signal;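 also: score merges 667 nm emission intensity and signal-to-noise per printed compound spot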
[1] = small-molecule microarray binders of probe aXIP, primary screen, biochemical, NeuroSMM set, 635/667 nm fluorescence (AID 1119); settings: higher = more signal, called active from +8 up or from −8 down;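 also: probe is the protein aXip251-270 applied at 1 µg/mL to compound-printed slides; binding of probe to printed compounds measured as 667 nm fluorescence plus signal to noise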
[2] = small-molecule binders of probe aNOTCH3, primary screen, biochemical, small-molecule microarray, 635/667 nm fluorescence (AID 1120); settings: higher = more signal;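 also: probe is a biotin-tagged antibody raised against NOTCH3 rather than NOTCH3 protein; score merges spot fluorescence near 667 nm with spot signal to noise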
[3] = small-molecule binders of probe aNOTCH2, primary screen, biochemical, small-molecule microarray, 635/667 nm fluorescence (AID 1121); settings: higher = more signal;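 also: score merges feature fluorescence read at 667 nm with its signal to noise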
[4] = target: Carbonic anhydrase 2 (Homo sapiens) (UniProt P00918); test: CAII small-molecule binders, profiling panel, biochemical, small-molecule microarray, Alexa647-labelled CAII (AID 1122); settings: CAII-A647 binding fluorescence, higher = more signal
[5] = COS7 lysate on small-molecule microarray, probe aHis, 635 nm (AID 1123); settings: COS7 cell lysate, fluorescence, higher = more signal;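 also: z-score combines 667nm fluorescence intensity with signal-to-noise per printed compound spot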
[6] = compound binding in COS7 lysate, probe aLAP1, primary screen, cell lysate, small-molecule microarray (AID 1124); settings: probe aLAP1, fluorescence, higher = more signal;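 also: lysate comes from COS7 cells expressing LAP1 and is applied at 0.3 µg/mL; score merges spot fluorescence near 667 nm with signal-to-noise over triplicate slides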
Sam68 (KHDRBS1) = test: Sam68 small-molecule binders, primary screen, biochemical, small-molecule microarray, 635 nm fluorescence (AID 1125); settings: small-molecule microarray binding, higher = more signal;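 also: score merges 667 nm channel intensity with signal to noise over triplicate slides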
[7] = test system: Chordin-like protein 2 (CHRDL2); test: CHRDL2 small-molecule binders, primary screen, biochemical, small-molecule microarray, 635 nm fluorescence (AID 1126); settings: small-molecule microarray binding, fluorescence 635 nm; higher = more signal;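 also: printed compound slides probed with Chrdl2 protein at 4 µg/mL for 1 h at 4 C; score merges 667 nm emission intensity with signal to noise over three replicate slides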
[8] = target: Concanavalin-A (Canavalia ensiformis) (UniProt P02866); test: ConA small-molecule binders, primary screen, artefact control for SMM control protein annotation, biochemical, small-molecule microarray, Alexa647 label, 635 nm (AID 1127); settings: ConA-A647 binding fluorescence, higher = more signal;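 also: z combines 667 nm emission intensity with signal-to-noise across three replicate slides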
Chain of Concanavalin-A (Canavalia ensiformis) (P02866 whole entry, looked up): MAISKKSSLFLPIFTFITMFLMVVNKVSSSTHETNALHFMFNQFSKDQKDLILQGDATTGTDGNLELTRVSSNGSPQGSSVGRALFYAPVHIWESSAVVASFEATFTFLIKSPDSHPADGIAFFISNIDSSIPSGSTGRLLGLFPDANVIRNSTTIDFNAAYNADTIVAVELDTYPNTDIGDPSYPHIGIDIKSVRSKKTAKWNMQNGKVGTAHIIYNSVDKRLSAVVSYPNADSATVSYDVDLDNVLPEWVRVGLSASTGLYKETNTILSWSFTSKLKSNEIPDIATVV

Chain of Albumin (Bos taurus) (P02769 whole entry, looked up): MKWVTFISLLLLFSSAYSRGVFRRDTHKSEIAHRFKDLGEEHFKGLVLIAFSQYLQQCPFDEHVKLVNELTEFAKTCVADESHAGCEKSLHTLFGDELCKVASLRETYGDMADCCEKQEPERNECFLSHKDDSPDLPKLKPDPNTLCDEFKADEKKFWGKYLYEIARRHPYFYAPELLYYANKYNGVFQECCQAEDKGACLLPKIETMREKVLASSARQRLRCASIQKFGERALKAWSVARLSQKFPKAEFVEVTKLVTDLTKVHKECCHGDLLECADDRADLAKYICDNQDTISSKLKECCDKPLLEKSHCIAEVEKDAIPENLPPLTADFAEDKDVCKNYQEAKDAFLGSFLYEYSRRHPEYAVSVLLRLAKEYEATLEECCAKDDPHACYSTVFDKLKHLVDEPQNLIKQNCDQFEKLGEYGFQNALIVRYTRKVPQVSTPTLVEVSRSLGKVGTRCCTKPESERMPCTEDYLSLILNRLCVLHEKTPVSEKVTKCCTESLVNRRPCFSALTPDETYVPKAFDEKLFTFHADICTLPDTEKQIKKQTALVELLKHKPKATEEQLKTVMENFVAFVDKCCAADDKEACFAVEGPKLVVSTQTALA

## NC(=O)[C@@H]1[C@H]2C(=O)O[C@H](c3ccccc3)[C@H](c3ccccc3)N2[C@H](c2ccc(O)cc2)[C@@]12C(=O)Nc1ccc(C#CC3=CCCCC3)cc12
Albumin (Bos taurus)
  composite z-score: 0.299
[1]
  composite Z-score: 1.1 (inactive)
[2]
  composite z-score: 0.81
[3]
  composite z-score: -0.117
[4]
  composite z-score: 0.411
[5]
  composite z-score: 2
[6]
  composite z-score: 0.331
Sam68 (KHDRBS1)
  composite z-score: 0.449
[7]
  composite z-score: -0.0967
[8]
  composite z-score: 0.426

## C=CC[C@]1(C(=O)N2CCOCC2)N=C(c2ccc(OCCCO)cc2)O[C@H]1c1ccccc1N=[N+]=[N-]
Albumin (Bos taurus)
  composite z-score: 0.561
[1]
  composite Z-score: 0.193 (inactive)
[2]
  composite z-score: 0.298
[3]
  composite z-score: -0.0896
[4]
  composite z-score: 0.751
[5]
  composite z-score: 2.77
[6]
  composite z-score: 0.647
Sam68 (KHDRBS1)
  composite z-score: 1.29
[7]
  composite z-score: -0.521
[8]
  composite z-score: 1.09

## C=C(/C(=C/C[C@H](OC(C)=O)c1ccc(OCCO)cc1)c1cc(C(=O)OC)ccc1OC)C(C)C
Albumin (Bos taurus)
  composite z-score: 0.322
[1]
  composite Z-score: 0.218 (inactive)
[2]
  composite z-score: 0.0562
[3]
  composite z-score: -0.0666
[4]
  composite z-score: 0.767
[5]
  composite z-score: 1.73
[6]
  composite z-score: -0.144
Sam68 (KHDRBS1)
  composite z-score: 1.31
[7]
  composite z-score: 0.305
[8]
  composite z-score: 0.883

## CCOC(=O)C[C@H]1[C@H](OC(=O)c2ccc(C(=O)c3ccccc3)cc2)[C@@H](NC(=O)c2ccccc2)c2cc(OCCCO)ccc2N1C(=O)c1ccccc1
Albumin (Bos taurus)
  composite z-score: 0.754
[1]
  composite Z-score: 0.607 (inactive)
[2]
  composite z-score: 0.184
[3]
  composite z-score: -0.108
[4]
  composite z-score: 0.171
[5]
  composite z-score: 0.702
[6]
  composite z-score: -0.115
Sam68 (KHDRBS1)
  composite z-score: 1.23
[7]
  composite z-score: 0.17
[8]
  composite z-score: 0.82

## [N-]=[N+]=Nc1ccccc1C[C@]1(C(=O)NCc2ccccc2)N=C(c2ccc(OCCCO)cc2)O[C@H]1c1ccccc1N=[N+]=[N-]
Albumin (Bos taurus)
  composite z-score: 0.896
[1]
  composite Z-score: 0.411 (inactive)
[2]
  composite z-score: 0.555
[3]
  composite z-score: -0.0211
[4]
  composite z-score: 0.676
[5]
  composite z-score: 2.63
[6]
  composite z-score: 0.458
Sam68 (KHDRBS1)
  composite z-score: 1.06
[7]
  composite z-score: -0.124
[8]
  composite z-score: 1.13

## O=C(NCCN1CCOCC1)[C@@H]1c2ccccc2C(=O)N(Cc2cc(C(F)(F)F)cc(C(F)(F)F)c2)[C@H]1c1ccc(CO)cc1
Albumin (Bos taurus)
  composite z-score: -0.32
[1]
  composite Z-score: -0.253 (inactive)
[2]
  composite z-score: -0.292
[3]
  composite z-score: -0.101
[4]
  composite z-score: 0.699
[5]
  composite z-score: 1.61
[6]
  composite z-score: 0.501
Sam68 (KHDRBS1)
  composite z-score: 0.687
[7]
  composite z-score: -1.67
[8]
  composite z-score: 0.412

## C=CCNC(=O)[C@@H]1[C@H]2C(=O)O[C@H](c3ccccc3)[C@H](c3ccccc3)N2[C@H](c2ccc(OCCO)cc2)[C@@]12C(=O)N(C(=O)OCCOC)c1ccc(C#CCC(C(=O)OC)C(=O)OC)cc12
Albumin (Bos taurus)
  composite z-score: 0.371
[1]
  composite Z-score: 0.0558 (inactive)
[2]
  composite z-score: 0.199
[3]
  composite z-score: 0.0278
[4]
  composite z-score: 0.637
[5]
  composite z-score: 1.37
[6]
  composite z-score: 1.05
Sam68 (KHDRBS1)
  composite z-score: 1.31
[7]
  composite z-score: 0.665
[8]
  composite z-score: 1.09

## COc1ccc([Si](C)(C)[C@@H]2[C@@H](CCn3cc(CCO)nn3)O[C@]3(C(=O)N(Cc4cccc(N5C(=O)c6cccc7cccc5c67)c4)c4ccccc43)[C@H]2C)cc1
Albumin (Bos taurus)
  composite z-score: 0.695
[1]
  composite Z-score: 0.478 (inactive)
[2]
  composite z-score: 0.0351
[3]
  composite z-score: -0.14
[4]
  composite z-score: 0.224
[5]
  composite z-score: 1.01
[6]
  composite z-score: 0.222
Sam68 (KHDRBS1)
  composite z-score: 1.29
[7]
  composite z-score: -0.0468
[8]
  composite z-score: 0.833

## COCCCNC(=O)[C@@]1(Cc2ccccc2CN=[N+]=[N-])N=C(c2ccc(OCCCO)cc2)O[C@H]1c1ccccc1CN=[N+]=[N-]
Albumin (Bos taurus)
  composite z-score: 1.02
[1]
  composite Z-score: 0.585 (inactive)
[2]
  composite z-score: 0.459
[3]
  composite z-score: -0.0438
[4]
  composite z-score: 0.594
[5]
  composite z-score: 2.58
[6]
  composite z-score: 0.574
Sam68 (KHDRBS1)
  composite z-score: 1.29
[7]
  composite z-score: -1.13
[8]
  composite z-score: 0.972

## NCCCCCNC(=O)[C@H]1C[C@H]2C(=O)N[C@@H](Cc3ccccc3)C(=O)N2[C@H]1c1cccc(OCCO)c1
Albumin (Bos taurus)
  composite z-score: 0.862
[1]
  composite Z-score: 1.11 (inactive)
[2]
  composite z-score: 0.144
[3]
  composite z-score: 0.0409
[4]
  composite z-score: 0.438
[5]
  composite z-score: 0.24
[6]
  composite z-score: 1.07
Sam68 (KHDRBS1)
  composite z-score: 0.474
[7]
  composite z-score: 0.723
[8]
  composite z-score: 0.883

## CCOC(=O)C1=CC[C@H]2C(=O)N(c3ccccc3)C(=O)[C@@H]12
Albumin (Bos taurus)
  composite z-score: 0.916
[1]
  composite Z-score: 1.58 (inactive)
[2]
  composite z-score: 0.0893
[3]
  composite z-score: -0.046
[4]
  composite z-score: 0.848
[5]
  composite z-score: 2.7
[6]
  composite z-score: 0.786
Sam68 (KHDRBS1)
  composite z-score: 1.31
[7]
  composite z-score: 0.613
[8]
  composite z-score: 1.05

## CCCC(=O)N(CCc1c[nH]c2ccccc12)[C@@H]1CC(C(=O)NCCO)=C[C@H](Oc2c(I)cc(CO)cc2OC)[C@H]1O
Albumin (Bos taurus)
  composite z-score: 0.0754
[1]
  composite Z-score: -0.471 (inactive)
[2]
  composite z-score: -0.0962
[3]
  composite z-score: -0.085
[4]
  composite z-score: 0.723
[5]
  composite z-score: 0.532
[6]
  composite z-score: -0.107
Sam68 (KHDRBS1)
  composite z-score: 0.195
[7]
  composite z-score: 0.144
[8]
  composite z-score: 0.314

## COc1ccc(CCNC(=O)[C@@]2(C)c3ccccc3C(=O)N(c3ccc(C)cn3)[C@H]2c2ccc(CO)cc2)cc1
Albumin (Bos taurus)
  composite z-score: -0.252
[1]
  composite Z-score: -0.133 (inactive)
[2]
  composite z-score: -0.365
[3]
  composite z-score: -0.0956
[4]
  composite z-score: 0.793
[5]
  composite z-score: -0.335
[6]
  composite z-score: 0.165
Sam68 (KHDRBS1)
  composite z-score: 0.243
[7]
  composite z-score: -1.02
[8]
  composite z-score: -0.699

## Cc1c(NC(=O)/C(C#N)=C/c2cccc([N+](=O)[O-])c2)c(=O)n(-c2ccccc2)n1C
Albumin (Bos taurus)
  composite z-score: 0.48
[1]
  composite Z-score: -0.449 (inactive)
[2]
  composite z-score: 0.0934
[3]
  composite z-score: 0.993
[4]
  composite z-score: 0.792
[5]
  composite z-score: 0.719
[6]
  composite z-score: 0.861
Sam68 (KHDRBS1)
  composite z-score: 0.928
[7]
  composite z-score: 0.393
[8]
  composite z-score: 0.456

## COc1ccc(C(O)C2C=CC3C(=O)N(C)C(=O)C3N2NC(=O)OC(C)(C)C)c2ccccc12 (stereo not given)
Albumin (Bos taurus)
  composite z-score: 1.02
[1]
  composite Z-score: -0.128 (inactive)
[2]
  composite z-score: 0.424
[3]
  composite z-score: 0.0315
[4]
  composite z-score: 0.745
[5]
  composite z-score: 2.98
[6]
  composite z-score: 0.404
Sam68 (KHDRBS1)
  composite z-score: 1.3
[7]
  composite z-score: -0.345
[8]
  composite z-score: 1.11

## COC(=O)[C@@]1(Cc2ccc(OC)cc2)[C@H]2c3cc(C(=O)N(C)C)n(Cc4ccc(C(F)(F)F)nc4)c3C[C@H]2CN1C(=O)c1ccccc1
Albumin (Bos taurus)
  composite z-score: 0.92
[1]
  composite Z-score: 3.72 (inactive)
[2]
  composite z-score: 0.17
[3]
  composite z-score: 0.183
[4]
  composite z-score: 0.752
[5]
  composite z-score: 2.11
[6]
  composite z-score: 0.017
Sam68 (KHDRBS1)
  composite z-score: -0.354
[7]
  composite z-score: 0.181
[8]
  composite z-score: -0.0962
